D2 ag-1: D2 dopamine receptor (human) agonism | HEK293 T-REx D2 cells, calcium flux agonist mode | activation, % at 2 µM | actives 0.53% (n = 340,000) | AID 485358;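 active = activation over 3 SD above normal in the single-dose calcium agonist read, cut at about 30% in these data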; also: 0% is about no effect
Target sequence (P14416 whole entry, looked up): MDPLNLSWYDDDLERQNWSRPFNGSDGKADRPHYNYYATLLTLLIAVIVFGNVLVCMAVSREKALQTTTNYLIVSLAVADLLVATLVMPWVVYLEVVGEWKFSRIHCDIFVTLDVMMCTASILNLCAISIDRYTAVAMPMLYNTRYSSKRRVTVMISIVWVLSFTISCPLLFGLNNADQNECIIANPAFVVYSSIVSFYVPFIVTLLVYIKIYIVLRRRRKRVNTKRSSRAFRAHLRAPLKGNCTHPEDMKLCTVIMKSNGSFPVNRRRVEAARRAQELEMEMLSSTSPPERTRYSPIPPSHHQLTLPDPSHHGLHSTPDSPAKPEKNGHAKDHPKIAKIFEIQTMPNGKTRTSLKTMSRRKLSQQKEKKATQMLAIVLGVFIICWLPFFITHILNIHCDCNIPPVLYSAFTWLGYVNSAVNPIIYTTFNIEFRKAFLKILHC
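Calcium-flux readout, 1 cycle/sec over 180 s following compound pin transfer, in inducible HEK293 Trex D2 cells (force-coupled); dopamine controls included. Positive calcium responses during this window marked compounds as potential agonists.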
D2 PAM-1: positive allosteric modulators of human D2 dopamine receptor. potentiation, % at 10 µM. P14416. HEK293 T-REx D2, calcium flux, EC20 dopamine potentiation. AID 485347. actives 0.34% (n = 340,000);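 active = potentiation over 3 SD above the plate norm, cut at about 30% in these data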; also: 0% is about no effect
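Potentiation of an EC20 dopamine calcium response is measured in a force-coupled, tetracycline-inducible Hek293 Trex D2 line. Compound-only kinetic reads over 180 s flag agonists before dopamine addition.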
D2 antagonist: antagonizes the human D2 dopamine receptor; P14416; HEK293 TREx D2 cells, calcium flux, dopamine EC80; inhibition, % at 10 µM; actives 2% (n = 340,000); AID 485344; in the data active = inhibition above about 30%; inactive = below that, where a call was filed; also: 0% is about no effect
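Read-out: kinetic calcium fluorescence (1 cycle/s) in inducible HEK293 T-REx D2 cells after an EC80 dopamine addition that followed 180 s compound preincubation. Loss of the dopamine response indicates antagonism.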
D2 PAM-2: positive allosteric modulators of human D2 dopamine receptor; P14416; potentiation, % (concentration not given with the values); actives 0.23% (n = 360,000); DiscoveRx D2 beta-arrestin cells, luminescence, 90 min; 100% = 57 uM dopamine signal; in the data active = potentiation above about 50%; inconclusive = mostly about 30% to 49%
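D2 cells co-treated with compound plus 50 nM dopamine (EC20) for 90 min at 37 deg C to detect potentiation. Beta-arrestin recruitment was read as enzyme-fragment luminescence after 1 h at ambient temperature. Full response was set by 57 uM dopamine.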
D2 ag-2: agonists of human D2 dopamine receptor (beta-arrestin). activation, % (concentration not given with the values). actives 0.084% (n = 360,000). AID 624465. DiscoveRx PathHunter D2 beta-arrestin, luminescence, 90 min; 100% = 57 uM dopamine signal; in the data active = activation above about 40%; inconclusive = between about 15% and that limit
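DiscoveRx PathHunter D2 beta-arrestin cells (2,100/well) attached overnight, then compound-stimulated 90 min at 37 C in HBSS/10 mM HEPES/0.1% Tween-20 buffer; beta-galactosidase complementation read by luminescence after 1 h at ambient temperature. Dopamine 57 uM final (EC100) as control.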
D3 ag: activates human D3 dopamine receptor beta-arrestin recruitment | AID 720506 | actives 4% (n = 2,300) | shares compounds with D2 ag-1 | Potency, µM (series often up to 76.9 µM), for inactives: top-dose activation, most hits filed as activators | DiscoveRx D3 beta-arrestin cells, luminescence, 90 min;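 also: potency is read from the fitted curve at half-maximal effect; 100% = dopamine control response; nearly all actives have a fitted effect of over 70% in size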
D2 ag-3: counter-screen for D3 agonists: human D2 dopamine receptor agonism; DiscoveRx PathHunter D2 beta-arrestin, luminescence, 90 min; response scale: percent relative to full dopamine signal; Potency, µM (highest dose often 76.9 µM), inactives show at the top dose activation, usual class: activators; actives 5.9% (n = 2,300); shares compounds with D2 ag-1; also: potency is read from the fitted curve at half-maximal effect; % of control where 0% means no effect; nearly all actives have a fitted effect of over 70% in size
An asterisk follows results filed as active; ? = inconclusive; / = no result shown. In the library only some 2.4% were active in any assay of this set; here they are far more common. Unless noted, calls follow the shape of the dose curve; as a rule, active = well fitted activation curve with a large enough effect; inconclusive = small, poorly fitted or top-dose-only effect; inactive = flat fitted curve, though single readings scatter.

SMILES	D2 ag-1	D2 PAM-1	D2 antagonist	D2 PAM-2	D2 ag-2	D3 ag	D2 ag-3
COc1ccc(C(=O)NNC(=O)Cc2ccc([N+](=O)[O-])cc2)cc1	42*	-21	-13	-11	0	1%	-2%
COc1cc(C(C)=O)ccc1OCC(O)CN1CCN(c2ccc(F)cc2)CC1 (stereo not drawn)	41*	-15	40*	-5	-1	8%	5%
OC(CN1CCCCC1)Cn1c2ccccc2c2cc(Br)ccc21 (stereo not drawn)	39*	-28	80*	-10	7	15%	-1%
COc1ccc(OC)c(NC(=O)c2cc(S(=O)(=O)NCCc3ccc(Cl)cc3)ccc2F)c1	0	2	/	/	/	/	/
CCOC(=O)c1ccc(NC(=O)CSc2nnc(C3CC3)n2C)cc1	0	11	-11	-11	-3	/	/
COc1ccc(/C=C/C(=O)NC(=S)NN2CCCCC2c2cccnc2)cc1OC (stereo not drawn)	49*	-19	-4	-8	-2	4%	2%
FC(F)(F)c1cc(-c2ccccc2)nc(NC2CCCC2)n1	58*	-10	11	-5	-3	-7%	-1%
O=C(COc1coc(CN2CCN(c3ccccc3)CC2)cc1=O)Nc1ccccc1	46*	-6	26	-31	9	11%	18%
O=S(=O)(c1cccs1)N1CCN(C/C=C/c2ccccc2)CC1	1	-2	-5	-20	-2	/	/
COc1ccc(/C=C2\CCCC3C2=NN(C(=O)CSc2ncn[nH]2)C3c2ccc(OC)cc2)cc1 (stereo not drawn)	0	-16	5	-9	6	/	/
COC(=O)Nc1ccc(C)cc1NC(=O)OC	1	-5	-9	13	-2	/	/
O=C(NC1CCc2ccccc21)c1cc(COc2ccc(F)cc2F)on1 (stereo not drawn)	2	20	3	-2	-3	/	/
COc1ccc(-c2c(C#Cc3ccsc3)c3cc(-c4ccc5c(c4)OCO5)ccc3n2C)cc1	1	-1	4	-3	-1	0%	-1%
Oc1ccc(Cl)cc1C=NCCc1ccccc1	43*	-16	24	-7	10	?	17%
COc1ccc(OCc2cc(C(=O)NC3CCc4ccccc43)no2)c(Cl)c1 (stereo not drawn)	58*	-23	-12	-12	-1	-3%	-1%
O=C(CSc1ncnc2nc[nH]c12)c1ccc(Cl)cc1	2	3	14	-1	6	/	/
Cc1c(C(=O)N2CCN(Cc3ccc4c(c3)OCO4)CC2)sc2ncnc(N3CCN(c4ccccc4F)CC3)c12	/	/	/	7	?	23%	?
COc1ccc(-c2c(-c3cc(OC)cc(OC)c3)n(C)c3ccc(-c4cccc5[nH]ccc45)cc23)cc1	0	16	2	-1	-2	0%	3%
N/C(=N\OC(=O)c1cccc(Br)c1)c1ccccc1	-1	-6	7	?	11	/	/
CC1(C)C2([N+](=O)[O-])CN3CC1([N+](=O)[O-])CN(C2)C3c1ccc(O)c(O)c1 (stereo not drawn)	1	5	10	5	1	17%	4%
Cc1cccc(C(=O)NC(=S)NNC(=O)c2ccc(Cl)cc2)c1	75*	-15	-1	-16	-2	-13%	-9%
COc1ccc2oc(C(=O)Nc3cccc(S(=O)(=O)N4CCOCC4)c3)c(C)c2c1	0	-3	-4	5	1	3%	-2%
CCN(CC)CCCC(C)Nc1c2ccc(Cl)cc2nc2ccc(OC)cc12 (stereo not drawn)	7	1	-1	/	/	/	/
CC(C)(C)c1ccc(C(=O)N2CCC2(C)C(=O)Nc2ccc3nc[nH]c3c2)cc1 (stereo not drawn)	/	/	/	-4	-3	/	/
Cn1c(=O)cc(SCC(=O)NCCCN2CCN(c3ccccc3F)CC2)c2ccccc21	75*	-23	92*	-3	?	16%	?
SMILES	D2 ag-1	D2 PAM-1	D2 antagonist	D2 PAM-2	D2 ag-2	D3 ag	D2 ag-3
COCCN(CCOC)Cc1cc(=O)oc2cc(C)c(C)cc12	/	/	/	-3	-3	/	/
CCC(=O)N1CCc2cc(S(=O)(=O)CCC(=O)Nc3ccc(OC)cc3)ccc21	1	8	8	-5	-3	/	/
Cc1cc(C)cc(OCC(O)CN2CCN(Cc3ccc4c(c3)OCO4)CC2)c1 (stereo not drawn)	-1	-21	3	-21	2	/	/
COc1ccc(C2=NS(=O)(=O)N(C)C(C(=O)Nc3ccc4c(c3)OCO4)=C2)cc1OC	0	9	9	12	-5	/	/
O=C(O)C1CCCCC1C(=O)Nc1ccc(S(=O)(=O)N2CCCCCC2)cc1 (stereo not drawn)	0	-4	-28	-2	-7	/	/
CC1=C(C(=O)Nc2ccccc2)C(C(C)C)n2nc(SCc3ccccc3C)nc2N1 (stereo not drawn)	1	-10	/	/	/	/	/
CN(c1ccc(C(=O)N2CCN(Cc3ccccc3)CC2)cc1)S(=O)(=O)c1ccccc1	67*	-24	61*	10	?	2%	?
CN(C)CCNc1oc(-c2ccccc2Cl)nc1S(=O)(=O)c1ccccc1	0	-4	6	-4	-4	/	/
CCOc1ccc(-n2c(SCc3nc(-c4ccc(OC)cc4)no3)nnc2-c2ccncc2)cc1	0	-3	/	/	/	/	/
CC(=O)c1cccc(OCC(O)CNCCOc2ccc(C)cc2)c1 (stereo not drawn)	53*	-23	42*	-7	12	-2%	5%
COc1ccccc1N1CCN(CCCNC(=O)Nc2ccccc2)CC1	87*	-30	101*	-12	?	29%	28%
COc1cccc(NC(=O)CN(C)C(=O)C(Sc2ccccc2)c2ccccc2)c1 (stereo not drawn)	0	-13	0	-13	-4	-4%	0%
O=C(CN1CCN(C/C=C/c2ccccc2)CC1)NC(=O)NC1CCCCC1	23	-34	71*	-15	1	17%	11%
COC(=O)CCN(C(=O)C12CC3CC(CC(C3)C1)C2)c1ccccn1	69*	-19	33*	?	?	-4%	?
CCOC(=O)C1CCCN(C(=O)Cn2nc(C)c3c(C)n(-c4ccccc4)nc3c2=O)C1 (stereo not drawn)	25	3	-7	-6	-3	-10%	-7%
O=C(Nc1ccc(N2CCOCC2)cc1N1CCOCC1)c1ccc(F)cc1	/	/	/	-26	1	/	/
S=C(NCc1ccccn1)Nc1ccccc1	0	8	12	-3	1	0%	0%
COc1ccccc1NC(=O)CN1CCN(C(=O)c2ccco2)CC1	/	/	/	-21	7	?	13%
CC(C)(O)[C@@H]1CC(=O)[C@]2(C)[C@H](CC[C@@]3(C)[C@H](c4ccoc4)OC(=O)[C@H]4O[C@]432)[C@@]1(C)/C=C\C(=O)O	-1	-2	5	-5	-1	/	/
N#Cc1c(C#N)c(SSc2c(C#N)c(C#N)c(N)n2-c2ccccc2)n(-c2ccccc2)c1N	/	/	/	?	6	/	/

Screening results from PubChem BioAssay.
